Measurements as given in PubChem BioAssay (NCI).
The panel holds about 79,000 compounds, 15% with a hit somewhere; the sample as a whole holds those more often. A number with no mark means an inactive call. Calls of active or inactive are those of the source. Rule as the data show it: active = growth inhibition above about 70%; inactive = the rest.

Legend:
[1] = NCI Yeast Anticancer Drug Screen. Data for the rad50 strain (AID 155);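 also: 0% = growth of vehicle-only cultures of the same strain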; details: S. cerevisiae rad50 strain growth inhibition; at 50.0 µM; stronger effect = higher value
Procedure, shortened: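 Genetically altered yeast (DNA repair pathway); compound treatment; growth inhibition vs vehicle ctrl.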

[2] = NCI Yeast Anticancer Drug Screen. Data for the mec2-1 strain (AID 157); details: S. cerevisiae mec2-1 strain, at 50.0 µM, stronger effect = higher value
Procedure, shortened: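 Each compound was tested on mec2-1 yeast, a strain altered in DNA damage repair or cell cycle control. Growth inhibition is reported relative to vehicle.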

[3] = NCI Yeast Anticancer Drug Screen. Data for the sgs1 mgt1 strain (AID 161);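 also: 0% = growth of cultures given vehicle only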; details: S. cerevisiae sgs1 mgt1 strain, at 50.0 µM, stronger effect = higher value
Procedure, shortened: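 Mutant yeast exposed to compound; growth scored against vehicle-only wells.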

[4] = NCI Yeast Anticancer Drug Screen. Data for the cln2 rad14 strain (AID 165);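 also: 0% = growth equal to vehicle treated cultures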; details: S. cerevisiae cln2 rad14 strain, at 50.0 µM, stronger effect = higher value
Procedure, shortened: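 Test compounds were added to cln2 rad14 yeast cultures; inhibition of growth was then determined by comparison with vehicle treatment.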

[5] = NCI Yeast Anticancer Drug Screen. Data for the bub3 strain (AID 167); details: S. cerevisiae bub3 mutant strain, at 50.0 µM, stronger effect = higher value
Procedure, shortened: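 Yeast carrying a defined mutation is treated with each compound, and growth is compared with that of vehicle-exposed cells to give inhibition.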

[6] = NCI Yeast Anticancer Drug Screen. Data for the mlh1 rad18 strain (AID 175); details: S. cerevisiae mlh1 rad18 strain growth inhibition; at 50.0 µM; stronger effect = higher value
Procedure, shortened: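 Inhibition values reflect reduced growth of mutant yeast versus vehicle-treated controls following compound exposure; the mutations affect DNA damage repair.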

O=C1C=C(Nc2ccccc2C(=O)c2ccccc2)c2ccccc2C1=O
growth inhibition [1]: 18.9%
growth inhibition [2]: -30.4%
growth inhibition [3]: 6.65%
growth inhibition [4]: 4.9%
growth inhibition [5]: 14.8%
growth inhibition [6]: 2.4%

ClCC1=NC2C(Cl)C(Cl)C(Cl)C(Cl)C2N1 (configuration not stated)
growth inhibition [1]: 87.8% (active)
growth inhibition [2]: 77% (active)
growth inhibition [3]: 94.7% (active)
growth inhibition [4]: 87.5% (active)
growth inhibition [5]: 75.9% (active)
growth inhibition [6]: 94% (active)

CNc1ccc(C(=O)NC(CCC(=O)O)C(=O)O)cc1I (configuration not stated)
growth inhibition [1]: 36.6%
growth inhibition [2]: -6.2%
growth inhibition [3]: -4.1%
growth inhibition [4]: 0.15%
growth inhibition [5]: 5.5%
growth inhibition [6]: 10.3%

COC(=O)c1cc(-c2ccc(F)cc2)[nH]c(=O)c1C#N
growth inhibition [1]: 6.3%
growth inhibition [2]: -10.4%
growth inhibition [3]: 15.3%
growth inhibition [4]: 13.4%
growth inhibition [5]: -25.8%
growth inhibition [6]: 16.6%

C=CC(Br)(CBr)CCC(Cl)C(C)C (configuration not stated)
growth inhibition [1]: 86.2% (active)
growth inhibition [2]: 90.7% (active)
growth inhibition [3]: 90.8% (active)
growth inhibition [4]: 91.7% (active)
growth inhibition [5]: 90.3% (active)
growth inhibition [6]: 90.5% (active)

Cc1cccc(S(=O)(=O)c2ccccc2)c1
growth inhibition [1]: 22.9%
growth inhibition [2]: 34.1%
growth inhibition [3]: -15.7%
growth inhibition [4]: 13.1%
growth inhibition [5]: 4.35%
growth inhibition [6]: 18.6%

C/C=C/c1cc(C)cc(C)c1OC(C)CC (configuration not stated)
growth inhibition [1]: -2.45%
growth inhibition [2]: -9.75%
growth inhibition [3]: 11.4%
growth inhibition [4]: -34.5%
growth inhibition [5]: -17.9%
growth inhibition [6]: 10.1%

O=C1c2ccccc2C(=O)N1[C@@H](Cc1ccccc1)C(=O)n1cccc1CO
growth inhibition [1]: 14.8%
growth inhibition [2]: 21.4%
growth inhibition [3]: 20.8%
growth inhibition [4]: 25.5%
growth inhibition [5]: 28.9%
growth inhibition [6]: 10.9%

C=C(CC[C@@H](C)[C@H]1CC[C@@]2(C)C3=C(CC[C@]12C)[C@@]1(C)CC[C@H](O)[C@@H](C)C1CC3)C(C)C (some centres not stated)
growth inhibition [1]: 10.4%
growth inhibition [2]: 2.8%
growth inhibition [3]: 45.2%
growth inhibition [4]: 37.8%
growth inhibition [5]: 14.6%
growth inhibition [6]: 71.5% (active)

O=C(N/N=C\c1ccc(Cl)c(Cl)c1)c1ccncc1
growth inhibition [1]: -6.65%
growth inhibition [2]: -1%
growth inhibition [3]: -3.05%
growth inhibition [4]: 5.4%
growth inhibition [5]: -1.75%
growth inhibition [6]: -5.7%

CCCCCN(CCCCC)CC(O)c1ccc2cc3c(nc2c1)CCCC3 (configuration not stated)
growth inhibition [1]: 6.2%
growth inhibition [2]: 10.2%
growth inhibition [3]: 26.9%
growth inhibition [4]: 5.25%
growth inhibition [5]: -7.2%
growth inhibition [6]: 1.5%

CCCCCCCCCCCCOC1C(COCCN2CCCCC2)OC2OC(C)(C)OC21 (configuration not stated)
growth inhibition [1]: 92.6% (active)
growth inhibition [2]: 93.4% (active)
growth inhibition [3]: 89.7% (active)
growth inhibition [4]: 90% (active)
growth inhibition [5]: 88% (active)
growth inhibition [6]: 90.2% (active)

O=C1CSCN1N1CSCC1=O
growth inhibition [1]: -5.85%
growth inhibition [2]: 3.1%
growth inhibition [3]: 7.85%
growth inhibition [4]: -4.35%
growth inhibition [5]: 8.95%
growth inhibition [6]: 18.8%

COc1ccc2[nH]c3c(c(=O)c2c1)CCCC3
growth inhibition [1]: -1.15%
growth inhibition [2]: -12.9%
growth inhibition [3]: 2.85%
growth inhibition [4]: -6.2%
growth inhibition [5]: 5.8%
growth inhibition [6]: -12.7%

N#C/C(=C\c1cccnc1)c1ccc(Br)cc1
growth inhibition [1]: 59.4%
growth inhibition [2]: 36.4%
growth inhibition [3]: 41.8%
growth inhibition [4]: 14.3%
growth inhibition [5]: 43.5%
growth inhibition [6]: 70% (active)

C[N+](C)(C)/N=C1\CC2CCC1C2 (configuration not stated)
growth inhibition [1]: 18.3%
growth inhibition [2]: -4.5%
growth inhibition [3]: -5.55%
growth inhibition [4]: 4.75%
growth inhibition [5]: 1.9%
growth inhibition [6]: 23.1%

Cc1cccc(C(C)C)c1NC(=O)C(=O)CC(=O)c1c(C)n([O-])c2ccccc2[n+]1=O
growth inhibition [1]: -7.2%
growth inhibition [2]: 9.45%
growth inhibition [3]: -10%
growth inhibition [4]: 12.2%
growth inhibition [5]: -13.1%
growth inhibition [6]: -16.2%

CCc1cccc(CC)c1Nc1nc(C)nc2c1cnn2C
growth inhibition [1]: -3.55%
growth inhibition [2]: -1.85%
growth inhibition [3]: 5.55%
growth inhibition [4]: -40.1%
growth inhibition [5]: 5.35%
growth inhibition [6]: 3.95%

O=c1[nH][nH]c(=O)n2c1cc1oc(-c3ccccc3)cc12
growth inhibition [1]: 0.05%
growth inhibition [2]: 2.45%
growth inhibition [3]: 17.8%
growth inhibition [4]: -16.1%
growth inhibition [5]: 23%
growth inhibition [6]: 22.7%

CCCCCCCCCCCCCCCCCCCCCCCCCCCCCCS(=O)(=O)Cl
growth inhibition [1]: 14.7%
growth inhibition [2]: 28.1%
growth inhibition [3]: 16.9%
growth inhibition [4]: 18.8%
growth inhibition [5]: 33.9%
growth inhibition [6]: -18.9%

O=C(NCCCl)NC(Cc1ccccc1)Cc1ccccc1
growth inhibition [1]: 6.65%
growth inhibition [2]: 10.7%
growth inhibition [3]: 15%
growth inhibition [4]: 53.7%
growth inhibition [5]: 2.1%
growth inhibition [6]: 31.4%

CCCCCCCCCCCCCCCC[N+](C)(C)Cc1ccccc1
growth inhibition [1]: 99.2% (active)
growth inhibition [2]: 99% (active)
growth inhibition [3]: 99.3% (active)
growth inhibition [4]: 99% (active)
growth inhibition [5]: 98.8% (active)
growth inhibition [6]: 98.9% (active)

CCSCC1OC(n2cnc3c(=S)nc(N)[nH]c32)C(O)C1O (configuration not stated)
growth inhibition [1]: 15.2%
growth inhibition [2]: 10.1%
growth inhibition [3]: -0.75%
growth inhibition [4]: 16.4%
growth inhibition [5]: 11.8%
growth inhibition [6]: 21.1%

CCOC(=O)CC[C@H](NC(=O)c1[nH]cnc1/N=N/N(C)C)C(=O)OCC
growth inhibition [1]: -24.5%
growth inhibition [2]: -41.5%
growth inhibition [3]: -56%
growth inhibition [4]: 3.7%
growth inhibition [5]: -12.1%
growth inhibition [6]: -36.9%

C(CCc1nnc2c(n1)CCCC2)Cc1nnc2c(n1)CCCC2
growth inhibition [1]: -7.6%
growth inhibition [2]: -17.9%
growth inhibition [3]: -1.05%
growth inhibition [4]: -12.1%
growth inhibition [5]: 10.1%
growth inhibition [6]: -2.4%

c1ccc(C(=NN(CCCCN(N=C(c2ccccc2)c2ccccc2)c2ccccc2)c2ccccc2)c2ccccc2)cc1
growth inhibition [1]: 28.6%
growth inhibition [2]: 21.4%
growth inhibition [3]: -11.6%
growth inhibition [4]: 6.4%
growth inhibition [5]: 0.05%
growth inhibition [6]: 19.9%

CCCCCCCCCCCCCCCC[N+](C)(C)CCN
growth inhibition [1]: 98.9% (active)
growth inhibition [2]: 50.8%
growth inhibition [3]: 58.4%
growth inhibition [4]: 73.4% (active)
growth inhibition [5]: 49.2%
growth inhibition [6]: 59.7%

CCN(CC)CCOC(=O)Nc1c(Cl)cccc1Cl
growth inhibition [1]: -3.75%
growth inhibition [2]: -16.7%
growth inhibition [3]: 8.6%
growth inhibition [4]: 9.4%
growth inhibition [5]: 9.25%
growth inhibition [6]: 6.05%

O=C(CCN1CCCCC1)C(O)(c1ccccc1)c1ccccc1
growth inhibition [1]: 19.2%
growth inhibition [2]: -2%
growth inhibition [3]: 24.7%
growth inhibition [4]: -6.05%
growth inhibition [5]: -10.4%
growth inhibition [6]: 14.2%

COC(=O)NS(=O)(=O)CC(=O)c1ccccc1
growth inhibition [1]: 10.2%
growth inhibition [2]: -0.3%
growth inhibition [3]: -1.55%
growth inhibition [4]: 8.9%
growth inhibition [5]: 1.3%
growth inhibition [6]: 9.9%

Cc1cc([N+](=O)[O-])c2ncccc2c1
growth inhibition [1]: -12.3%
growth inhibition [2]: -7.7%
growth inhibition [3]: -2.7%
growth inhibition [4]: -33%
growth inhibition [5]: -15.7%
growth inhibition [6]: -6.95%

Cc1ccnc2ccccc12
growth inhibition [1]: 0.15%
growth inhibition [2]: 1.55%
growth inhibition [3]: -1.6%
growth inhibition [4]: -3.2%
growth inhibition [5]: -2.15%
growth inhibition [6]: -11.4%

O=C(Cl)C=Cc1ccc([N+](=O)[O-])cc1 (mixture of isomers)
growth inhibition [1]: 4.7%
growth inhibition [2]: 6.7%
growth inhibition [3]: -0.25%
growth inhibition [4]: -6.65%
growth inhibition [5]: 2.15%
growth inhibition [6]: 1.95%

Cc1ccc(S(=O)(=O)C2(NC(=O)c3ccc(Cl)cc3)CC2)cc1
growth inhibition [1]: 10.6%
growth inhibition [2]: 15.5%
growth inhibition [3]: -6.9%
growth inhibition [4]: 5.4%
growth inhibition [5]: -11.5%
growth inhibition [6]: -2.4%

CC(CC(C)(C)C)C(=O)O (configuration not stated)
growth inhibition [1]: -4.05%
growth inhibition [2]: -5.75%
growth inhibition [3]: 2.55%
growth inhibition [4]: 1.2%
growth inhibition [5]: 6.85%
growth inhibition [6]: 7.25%

O=C(OCc1c(-c2ccccc2)nn(-c2ccccc2)c1COC(=O)Oc1ccccc1)Oc1ccccc1
growth inhibition [1]: -2.8%
growth inhibition [2]: -14.6%
growth inhibition [3]: -11.8%
growth inhibition [4]: 17.8%
growth inhibition [5]: -11.2%
growth inhibition [6]: 10.2%

CC(C)C(Br)CCC1=CCC(Br)(Br)C1 (configuration not stated)
growth inhibition [1]: 79.1% (active)
growth inhibition [2]: 82.2% (active)
growth inhibition [3]: 88.5% (active)
growth inhibition [4]: 86.2% (active)
growth inhibition [5]: 84.7% (active)
growth inhibition [6]: 90.3% (active)
